Screening data as filed in PubChem BioAssay.
AMA1-RON2 inh: qHTS for Inhibitors of AMA1-RON; Towards Development of Antimalarial Drug Lead: Primary Screen | AID 720542, 2013 | Plasmodium falciparum AMA1 (3D7) - RON2 peptide interaction | Potency, µM (doses to about 58.2 µM), for inactives: top-dose activity change, negative = inhibition, most hits filed as inhibitors | AlphaScreen AMA1-biotinylated RON2 peptide binding | actives 0.2% (n = 360,000);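 also: 0% = vehicle wells and -100% = peptide control; nearly all actives have a fitted effect of over 45% in size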
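AMA1 (3D7) with his tag at 25 nM final met compounds first, then biotinylated RON2 peptide at 25 nM; detection used donor plus acceptor beads, 10 µg/mL apiece, read by AlphaScreen after 30 min at room temperature.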
AmpC inh detg: qHTS Inhibitors of AmpC Beta-Lactamase (assay with detergent); actives 0.041% (n = 370,000); P00811; AmpC hydrolysis of nitrocefin, absorbance 480 nm, 0.01% Triton; AID 485294, 2010; Potency, µM (series often up to 114 µM), for the others: top-dose activity change, negative = inhibition, most hits filed as inhibitors;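 also: 0% = no-compound wells and -100% = no-enzyme wells; nearly all actives have a fitted effect of over 25% in size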
Target sequence (P00811 whole entry, looked up): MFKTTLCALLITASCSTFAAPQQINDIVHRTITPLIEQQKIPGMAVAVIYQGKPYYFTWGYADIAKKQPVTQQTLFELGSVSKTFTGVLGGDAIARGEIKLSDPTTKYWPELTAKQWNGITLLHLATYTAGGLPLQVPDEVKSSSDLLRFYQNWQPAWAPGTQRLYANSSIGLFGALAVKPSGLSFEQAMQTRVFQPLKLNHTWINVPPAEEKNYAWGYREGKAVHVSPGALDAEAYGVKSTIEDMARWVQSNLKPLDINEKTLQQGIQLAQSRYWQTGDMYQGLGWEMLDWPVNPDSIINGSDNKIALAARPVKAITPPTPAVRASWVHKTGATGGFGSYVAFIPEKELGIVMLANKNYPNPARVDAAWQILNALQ
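20 mM phosphate pH 7.0 + 0.01% (detergent screen) or 0.0001% Triton X-100; 5.3 nM AmpC reagent; cpd preinc 15 min RT; nitrocefin (800 uM stock) to start; A480 q20 s × 4 min; Activity was normalised to no-enzyme and no-compound control wells.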
FMDV inh: High Throughput Screening for Foot and Mouth Disease Virus Antivirals; FMDV antiviral cell-based qHTS; Potency, µM (series often up to 57.9 µM), for inactives: at the highest dose activity change, negative = inhibition, actives largely listed as inhibitors; actives 1.2% (n = 410,000); calls by dose curve; tested in HEK293T cells; also: read-out not given here; nearly all actives have a fitted effect of over 45% in size
AmpC inh no detg: qHTS Inhibitors of AmpC Beta-Lactamase (assay without detergent); AID 485341, 2010; AmpC nitrocefin hydrolysis, absorbance 480 nm, 0.0001% Triton; Potency, µM (titrated, usually from 57.1 µM), for inactives: at the top dose activity change, negative = inhibition, actives largely listed as inhibitors; P00811; actives 0.52% (n = 330,000);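 also: plate controls were no compound for no effect and no enzyme for full effect; nearly all actives have a fitted effect of over 20% in size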
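AmpC (5.3 nM in the dispensed reagent) in 20 mM phosphate pH 7.0 with 0.01% (detergent screen) or 0.0001% Triton X-100 was preincubated with compounds for 15 min at room temperature. Nitrocefin was then added from an 800 uM solution, and hydrolysis was followed at 480 nm.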
Sm TGR block: qHTS Assay for the Inhibitors of Schistosoma Mansoni Peroxiredoxins. Schistosoma mansoni thioredoxin glutathione reductase (TGR), Q962Y6. Potency, µM (top dose mostly 114 µM), inactives show at the highest dose activity change, negative = inhibition, usual class: inhibitors. actives 3% (n = 360,000). purified TGR, DTNB reduction, TNB absorbance 405 nm; also: nearly all actives have a fitted effect of over 60% in size
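Kinetic colorimetric format: TGR-catalysed, NADPH-driven DTNB reduction monitored via TNB absorbance. Enzyme dispensed at 20 nM; compound exposure 15 min at room temperature before reaction start.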
Active calls of the source: *; ? = inconclusive; / = no result given; [ ] = dose if it differs, or a comment. Most compounds without a hit are left out; they make up all but 4.1% or so of the library. Unless noted, calls follow the shape of the dose curve; as a rule, active = well fitted curve in the direction sought with a large enough effect; inconclusive = small, poorly fitted or top-dose-only effect, or another doubt; inactive = no such curve, though single readings can be large; an effect the other way counts as inactive or inconclusive. Unless noted, % is scaled to controls: 0 for no effect and ±100 for the full control effect; potency is read from the fitted curve at half-maximal effect.

SMILES	AMA1-RON2 inh	AmpC inh detg	FMDV inh	AmpC inh no detg	Sm TGR block
O=C(Nc1cccc(Cl)c1)C1C2CCC3C(CCC21)C3(Cl)Cl (centres undefined)	10%[2.32 µM]	?	40µM*	-43%	-13%
COc1ccc(N=c2scc(-c3ccc(S(=O)(=O)N4CCOCC4)cc3)n2CCCO)cc1	/	?	/	301%	-14%
COc1cccc(CNC(=O)c2c(OC)cc(=O)n3c2CCN(C(=O)c2ccc(Cl)cc2)CC3)c1	/	/	0%	/	/
Cc1ccc(-c2nc(CS(=O)CC(=O)NCc3ccc(Cl)cc3)c(C)o2)cc1 (centres undefined)	0%	-16%	-12%	42%	?
COc1cccc(CNC(=O)c2c(OC)cc(=O)n3c2CCN(C(=O)c2ccc(C)nc2)CC3)c1	/	/	-12%	/	/
O=Cc1ccc(N2Cc3ccccc3C2)cc1	5%	?	13%	-13%	?
Cc1ccc(CCC(=O)Nc2nccs2)o1	-8%	10%	/	-21%	45µM*
COc1ccc(C2=CC(c3c(C)nn(-c4ccccc4)c3Cl)n3nnnc3N2)cc1OC (centres undefined)	-9%	-13%	18µM*	3%	18µM*
O=C(c1ccccc1F)N1CCN(c2ccc([N+](=O)[O-])c(NCc3cccnc3)c2)CC1	0%	3%	?	83%	0%
O=C(O)c1ccccc1-c1ccc(/C=c2\sc3nc4cc(Br)cnc4n3c2=O)o1	11µM*	0%	-28%	-38%	?
CC(=O)OCC1=C(C(=O)O)N2C(=O)C(NC(=O)CCn3nc(C(F)(F)F)c(Br)c3C3CC3)C2SC1 (centres undefined)	14%	1%	-10%	-14%	22µM*
Cc1cc(SCC(=O)OCC(=O)N2CCN(C(=O)c3ccco3)CC2)c(C)cc1Br	-10%	?	/	303%	?
c1ccc2c(c1)[nH]c1c(N3CCCC3)ncnc12	-1%	13%	13µM*	-25%	5%
Cc1ccc(-c2ccc(C3C(C#N)=C(N)Oc4n[nH]c(C)c43)o2)cc1 (centres undefined)	-8%	-6%	22%	-37%	-16%
O=C1C(=O)c2ccccc2C([O-])=C1[n+]1ccccc1	1%	-1%	22µM*	-6%	9%
O=S(=O)(c1c(F)cccc1F)N1CCN(Cc2c(O)ccc3ccccc23)CC1	-1%	-10%	?	-1%	2.2µM*
Cn1cc(C(N)=O)c2ccccc21	6%	2%	-7%	1%	3%
Fc1cccc2sc(Nc3nnc(-c4ccco4)o3)nc12	59%	-1%	-12%	-12%	40µM*
COc1ccccc1C(CCN(Cc1ccccc1)C(C)=O)c1ccco1 (centres undefined)	-27%	3%	-23%	62%	18µM*
Cc1ccccc1NC(=O)CSc1ccc(-c2ccco2)nn1	8%	1%	-24%	-44%	-13%
Cc1cccc(NC(=O)c2cc3c(=O)n(Cc4ccco4)ccc3nc2C)c1	/	-2%	-15%	/	0%
CC1CCC(NC(=O)C2(C)CCC(=O)N2Cc2cccnc2)CC1 (centres undefined)	-6%	?	-23%	45µM*	0%
Cc1nn(-c2ccccc2)c2c1cc1c(=O)[nH]c(=O)nc-1n2-c1cccc(C(F)(F)F)c1	/	2%	-3%	/	-7%
Cc1ccc(Cl)cc1N1CCN(C(=O)c2cnn(C)c2C2CCN(C(=O)OC(C)(C)C)CC2)CC1	/	-4%	?	/	-3%
Oc1ccc(/C=N/n2cc(-c3ccccc3)[nH]c2=S)cc1	92%	?	20%	32µM*	-1%
SMILES	AMA1-RON2 inh	AmpC inh detg	FMDV inh	AmpC inh no detg	Sm TGR block
COC(=O)c1ccccc1NC1=C/C(=N\S(=O)(=O)c2cccs2)c2ccccc2C1=O	3.2µM*	0%	2.5µM*	-55%	?
O=C(COc1ccc(Br)cc1CO)Nc1ccc(S(=O)(=O)N2CCCC2)cc1	-10%	-12%	35µM*	-6%	-7%
CCN(CCO)c1ncnc2c1sc1nc(C(C)C)c3c(c12)CC(C)(C)OC3	0%	-9%	5%	-8%	-6%
COc1cc(/C=C2\SC(=S)NC2=O)ccc1OS(=O)(=O)c1ccccc1	/	2%	/	-25%	-1%
C=CCn1c(-c2ccc(OC)cc2)csc1=Nc1c(C)n(C)n(-c2ccccc2)c1=O	-10%	-7%	22µM*	75%	0%
Cc1nc2scc(-c3ccco3)c2c(=O)n1/N=C/N(C)C	-5%	?	/	-4%	25µM*
O=C(COc1ccccc1F)NC1CC(=O)N(c2ccc3c(c2)OCCO3)C1 (centres undefined)	/	2%	-17%	/	4%
COc1ccc(-c2ccc3oc(-c4ccc(OC)cc4)c(-c4ccc(OC)cc4)c3c2)cc1	-1%	/	-22%	/	/
Cc1ncc(CO)c(/C=N/NC(=O)c2cc(Br)ccc2O)c1O	4µM*	-12%	5%	-27%	1%
CCN1CCN(C(c2cccs2)C(C)NC(=O)NC2CCCCC2)CC1 (centres undefined)	-8%	?	-19%	45µM*	-1%
Cc1cccc(CNC(=O)Cc2csc3ccccc23)c1	/	-12%	47%	/	-4%
CCn1c(C)c(C2=CCN(S(=O)(=O)c3ccccc3)CC2)c2ccccc21	-30%	0%	?	18µM*	?
O=C(NNc1ccc(Cl)cc1)c1c(F)cccc1Cl	-21%	5%	-2%	-18%	-11%
CCCCCOc1ccc(C(=O)CCN2CCOCC2)cc1	5%	-12%	5%	36%	4µM*
Cc1cc(C)n(-c2cccc(C(=O)NCC3Cc4cc(Cl)cc(-c5cnccn5)c4O3)c2)n1 (centres undefined)	/	/	-18%	/	/
CCOC(=O)N1C(=O)[C@@](CC)(c2ccccc2)N1C(=O)OCC	-2%	?	35µM*	-5%	?
Cc1cc(C)n2cc(CSc3nnc(-c4ccccc4)c(-c4ccccc4)n3)nc2n1	1%	/	28µM*	/	/
CCOC(=O)c1c(C)oc2nc(C)nc(NCC3CCN(Cc4ccc(F)cc4)CC3)c12	/	-8%	-14%	/	-12%
COc1ccc(S(=O)(=O)CCC(=O)Nc2c(C)cccc2C)cc1	-5%	-4%	-17%	-5%	40µM*
